This is one part of a sample in which hits are shown more often than they occur.
Tb PFK inh-1 = inhibitors of T. brucei phosphofructokinase; T. brucei PFK, ADP-Glo luminescence; AID 485367; actives 0.17% (n = 330,000); O15648; Potency, µM (top dose mostly 57.5 µM), for inactives: at the top dose activity, negative = inhibition, actives largely listed as inhibitors;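 also: 0% = uninhibited 1x PFK enzyme wells and -100% = no-enzyme wells; nearly all actives have a fitted effect of over 60% in size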
Target sequence (O15648 whole entry, looked up): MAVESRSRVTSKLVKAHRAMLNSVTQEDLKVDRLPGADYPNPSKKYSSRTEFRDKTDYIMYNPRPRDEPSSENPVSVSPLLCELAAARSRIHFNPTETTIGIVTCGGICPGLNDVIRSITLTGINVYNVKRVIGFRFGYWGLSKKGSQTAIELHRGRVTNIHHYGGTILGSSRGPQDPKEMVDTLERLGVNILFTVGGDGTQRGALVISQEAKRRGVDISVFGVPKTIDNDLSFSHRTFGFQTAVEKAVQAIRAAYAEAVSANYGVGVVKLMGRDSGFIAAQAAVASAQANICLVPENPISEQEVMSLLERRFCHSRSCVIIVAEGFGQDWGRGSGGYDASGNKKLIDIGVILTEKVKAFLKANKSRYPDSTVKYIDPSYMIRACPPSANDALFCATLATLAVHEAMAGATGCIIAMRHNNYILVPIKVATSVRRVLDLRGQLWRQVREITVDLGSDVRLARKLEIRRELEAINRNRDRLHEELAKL
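ADP-Glo luminescence quantified ADP after 45 min at room temperature, with 1.25 nM T. brucei PFK, 0.1 mM ATP and 0.5 mM fructose-6-phosphate in pH 8.0 TEA buffer. qHTS titrations up to 57 µM; curves classified by quality.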
IMPase Li cell = cell-permeable IMPase inhibitors with lithium potentiation; CHO-M1 cells, IP1 TR-FRET (IP-One), carbachol + lithium; Potency, µM (titrated, usually from 59.4 µM), for the others: top-dose activity, negative = IMPase inhibition, usual class: inhibitors; AID 1457; actives 0.35% (n = 210,000);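 also: IP1 builds up when IMPase is blocked and the TR-FRET signal falls; plate controls were basal vehicle for no effect and high inhibitor control for full effect; nearly all actives have a fitted effect of over 50% in size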
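Test compounds were applied to CHO-M1 cells previously cultured for 16–30 h at 2000 per well. A small lithium amount accompanied them; after 30 min at 37C, IP1 was quantified by TR-FRET.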
NPSR antagonist = antagonists of human neuropeptide S receptor cAMP signaling. Q6W5P4. CHO-NPSR cells, cAMP TR-FRET, antagonist mode. Potency, µM (doses to about 38.3 µM), for the others: at the top dose activity change, negative = inhibition, hits mostly inhibitors. actives 1% (n = 220,000); also: % is scaled to controls: 0 for no effect and ±100 for the full control effect; nearly all actives have a fitted effect of over 50% in size
RGS12 GoLoco inh = RGS12 GoLoco-Gai1 interaction inhibition; P63096; Gai1:RGS12 GoLoco peptide FP, rhodamine, 10 min; Potency, µM (doses to about 61.6 µM), for inactives: top-dose activity, negative = inhibition, actives largely listed as inhibitors; actives 0.44% (n = 230,000); AID 880; active = well fitted inhibition curve with a large enough effect, not every such curve was filed as active; inactive = no such curve, though single readings can be large or run the other way; also: % is scaled to controls: 0 for no effect and ±100 for the full control effect; nearly all actives have a fitted effect of over 30% in size
MBNL1 CUG block = MBNL1-poly(CUG) RNA binding inhibition | TR-FRET MBNL1-His/biotin-(CUG)12 binding, 665/545 ratio | Potency, µM (doses to about 57.5 µM), inactives show top-dose activity change, negative = inhibition, most hits filed as inhibitors | actives 0.036% (n = 280,000) | AID 2675; active = well fitted inhibition curve with a large enough effect in the signal ratio, with a control signal flat, not every such curve was filed as active; inconclusive = small, poorly fitted or top-dose-only effect, or effect the other way, or a change in a side signal; inactive = no such curve, though single readings can be large or run the other way; the % refers to the signal ratio; also: % is scaled to controls: 0 for no effect and ±100 for the full control effect
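His-tagged MBNL1 binding to biotinylated (CUG)12 RNA was measured by TR-FRET using terbium anti-His antibody (0.055 ng/ul final) and streptavidin-XL665 (5 nM final). Compounds were titrated 92 nM to 58 uM; 60 min at room temperature.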
TbPFK ATP = orthogonal confirmation of T. brucei phosphofructokinase inhibitors. Tb PFK enzyme, ATP depletion, Kinase-Glo Plus luminescence. actives 47% (n = 1,100). shares compounds with Tb PFK inh-1. Potency, µM (titrated, usually from 57.5 µM), for inactives: top-dose inhibition; calls by dose curve; also: nearly all actives have a fitted effect of over 60% in size
Tb PFK inh-2 = validation of T. brucei phosphofructokinase inhibitors | purified T. brucei PFK, ADP-Glo luminescence, 45 min | Potency, µM (highest dose often 57.5 µM), for inactives: at the top dose activity change, negative = inhibition, most hits filed as inhibitors | shares compounds with Tb PFK inh-1 | actives 41% (n = 1,100);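 also: plate controls were full PFK enzyme control for no effect and no enzyme control for full effect; nearly all actives have a fitted effect of over 60% in size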
Active calls of the source: *; [ ] = remark or other dose. Unless noted, calls follow the shape of the dose curve; as a rule, active = well fitted curve in the direction sought with a large enough effect; inconclusive = small, poorly fitted or top-dose-only effect, or another doubt; inactive = no such curve, though single readings can be large; an effect the other way counts as inactive or inconclusive. Potency is read from the fitted curve at half-maximal effect.

Results for CC(NC(=O)CCl)c1ccc(Cl)c(Cl)c1 (centres undefined) ?
Tb PFK inh-1: 19µM*; IMPase Li cell: 20.8%[38.3 µM]; NPSR antagonist: 14.5%[46.1 µM]; RGS12 GoLoco inh: -8.9%; MBNL1 CUG block: -1.4%; TbPFK ATP: 21.3µM*; Tb PFK inh-2: 23.9µM*

What do the screens show for `Clc1cccc(CNCCc2ccc3c(c2)OCO3)c1`?
Tb PFK inh-1: -21.2%; MBNL1 CUG block: 0.8%

Results for CCn1cc(C(=O)NCc2ccco2)c(=O)c2cc(F)c(N3CCN(C(=O)c4ccco4)CC3)cc21 ?
Tb PFK inh-1: 9.53µM*; IMPase Li cell: 21.3%[38.3 µM]; NPSR antagonist: -20.3%[46.1 µM]; RGS12 GoLoco inh: 9.7%; MBNL1 CUG block: 1.4%; TbPFK ATP: inconclusive; Tb PFK inh-2: inconclusive

How did c1ccc(NNc2ccccc2)cc1 do in these assays?
IMPase Li cell: 6.6%; RGS12 GoLoco inh: 10.1%

Results for C(=NCCN1CCOCC1)=NC1CCCCC1 ?
IMPase Li cell: -11.3%; RGS12 GoLoco inh: -3.1%[14.2 µM]

What do the screens show for `N#CCCn1cc(C(=O)Nc2ccccc2Cl)c(-c2ccc([N+](=O)[O-])cc2)n1`?
Tb PFK inh-1: 1.4%; IMPase Li cell: 4.5%; NPSR antagonist: -13.9%; RGS12 GoLoco inh: 2.5%; MBNL1 CUG block: 12.2%

Results for O=C(COC(=O)Cc1ccc(Cl)c(Cl)c1)NCc1ccco1 ?
Tb PFK inh-1: inconclusive; TbPFK ATP: 13.5µM*; Tb PFK inh-2: inconclusive

Results for C[C@@]12Cc3cnc(-c4ccccc4)nc3C[C@@H]1CC[C@@H]1[C@H]3CC[C@@](C)(O)[C@]3(C)CC[C@@H]12 ?
IMPase Li cell: 4.6%; RGS12 GoLoco inh: 7.1%[14.2 µM]

How did Oc1ccc(/C=N/NC(=S)Nc2cccnc2)c(O)c1O do in these assays?
Tb PFK inh-1: inconclusive; NPSR antagonist: -9.1%; RGS12 GoLoco inh: -14.7%; MBNL1 CUG block: 3.1%; TbPFK ATP: 3.01µM*; Tb PFK inh-2: 7.57µM*

Results for CC[C@H](C)[C@H](NC(=O)[C@H](CCCN=C(N)N)NC(=O)[C@H](CCCN=C(N)N)NC(=O)[C@H](CC(C)C)NC(=O)[C@H](Cc1ccccc1)NC(=O)CNC(=O)CNC(=O)[C@@H](N)Cc1ccc(O)cc1)C(=O)O ?
IMPase Li cell: -3.9%; RGS12 GoLoco inh: 4.2%

How did Cc1cc(OC(F)F)ccc1NC(=O)Nc1ccc([N+](=O)[O-])cc1 do in these assays?
Tb PFK inh-1: inconclusive; IMPase Li cell: 18.6%; NPSR antagonist: -41.2%; RGS12 GoLoco inh: 4.1%; MBNL1 CUG block: -24.4%; TbPFK ATP: inconclusive; Tb PFK inh-2: inconclusive

How did COc1cc(N[C@@H](C)CCCN)c2ncccc2c1 do in these assays?
IMPase Li cell: 13.2%; RGS12 GoLoco inh: -15.7%[21.6 µM]; TbPFK ATP: 4.0%; Tb PFK inh-2: -5.3%

How did C=C(C)C(=O)Nc1cccc(C2=NOC3(C2)C[C@@H](C(N)=O)N(C(=O)c2ccc(OC)cc2)C3)c1 (some centres undefined) do in these assays?
Tb PFK inh-1: 1.9µM*; NPSR antagonist: 16.8%; RGS12 GoLoco inh: 2.7%; MBNL1 CUG block: -26.3%; TbPFK ATP: 0.169µM*; Tb PFK inh-2: 0.239µM*

Results for O=C1C=C(NCc2ccc(Cl)cc2Cl)C2(CCCCC2)O1 ?
Tb PFK inh-1: 10.7µM*; IMPase Li cell: 35.1%[38.3 µM]; NPSR antagonist: 10.6%[46.1 µM]; RGS12 GoLoco inh: -3.6%; MBNL1 CUG block: -4.5%; TbPFK ATP: 5.36µM*; Tb PFK inh-2: 16.9µM*

How did Cc1ccc2cc3c(ccc4ccccc43)c3c2c1CC3 do in these assays?
IMPase Li cell: -2.3%; RGS12 GoLoco inh: -5.1%

How did Cc1ccc(S(=O)(=O)NP(=O)(Oc2ccccc2)Oc2ccccc2)cc1 do in these assays?
Tb PFK inh-1: 4.3%; IMPase Li cell: -2.3%[38.3 µM]; NPSR antagonist: -8.0%[46.1 µM]; RGS12 GoLoco inh: -10.9%; MBNL1 CUG block: 2.8%

How did CSc1ccc(C(=S)N2CCN(C)CC2)cc1 do in these assays?
Tb PFK inh-1: inconclusive; IMPase Li cell: 7.9%; NPSR antagonist: -4.3%[46.1 µM]; RGS12 GoLoco inh: -5.3%; MBNL1 CUG block: -4.9%; TbPFK ATP: 21.3µM*; Tb PFK inh-2: inconclusive

Screening results (PubChem)
